# D1 antag: antagonists of human D1 dopamine receptor; HEK293 TREx D1 cells, calcium flux, dopamine EC80; active compounds read low; P21728; 3.2% of 360,000 active; activity change, negative = inhibition, % at 10 µM; in the data active means activity change below about -30%; further: on the % scale 0 is the no-effect control and ±100 the full control effect
# Target sequence (P21728 whole entry, looked up): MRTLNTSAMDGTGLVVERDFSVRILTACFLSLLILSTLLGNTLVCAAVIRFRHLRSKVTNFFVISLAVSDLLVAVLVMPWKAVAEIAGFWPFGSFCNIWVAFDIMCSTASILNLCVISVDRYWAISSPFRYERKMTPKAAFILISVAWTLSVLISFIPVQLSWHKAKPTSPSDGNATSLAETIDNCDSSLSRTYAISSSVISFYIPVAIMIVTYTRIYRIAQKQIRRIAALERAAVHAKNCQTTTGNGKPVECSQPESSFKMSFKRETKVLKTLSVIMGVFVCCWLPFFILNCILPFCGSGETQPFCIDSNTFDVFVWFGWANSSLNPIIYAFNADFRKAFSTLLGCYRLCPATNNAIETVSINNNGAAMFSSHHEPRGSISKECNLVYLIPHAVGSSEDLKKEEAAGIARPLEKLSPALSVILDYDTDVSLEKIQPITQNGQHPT
#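 Inducible Hek293 Trex D1 cells (tetracycline, overnight, 30 C). Calcium dye 30–90 min RT. Antagonist mode: EC80 dopamine added after 180 s compound read.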
# DRD3 agonist: D3 dopamine receptor (human) agonism; P35462; D3R DiscoveRx beta-arrestin cells, luminescence, 90 min; max activation, %; 0.58% of 410,000 active; AID 652048; in the data active means max activation above about 30%; further: 0% is about no effect
#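 Agonist mode: compounds and dopamine controls were applied to plated cells for 90 min at 37 degrees C after an overnight attachment at 1500 cells/well. Luminescent read-out followed 30 - 60 minutes at room temperature with DiscoveRx detection reagent.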
# D1 agonist: activates the human D1 dopamine receptor; P21728; HEK293 T-REx D1 cells, calcium flux, agonist mode; activation, % at 2 µM; 1% of 360,000 active; AID 504660; in the data active means activation above about 30%; further: 0% is about no effect
#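 Inducible HEK293 T-REx D1 cells, force-coupled to calcium signalling, were plated at 4000 cells/well with tetracycline and held overnight at 30 C. After no-wash calcium dye loading, compound-evoked calcium rise over 180 s flagged agonists.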
# D1 potentiator: potentiators of human D1 dopamine receptor | P21728 | HEK293 TREx D1 cells, calcium flux, dopamine EC20 potentiation | potentiation, % at 10 µM | 0.036% of 360,000 active | AID 504651; in the data active means potentiation above about 30%; further: 0% is about no effect
# D3 antag: antagonists of human D3 dopamine receptor | max response, negative = inhibition, % | AID 652054 | P35462 | D3R cells, DiscoveRx beta-arrestin luminescence, antagonist mode; active compounds read low | 2.5% of 360,000 active; in the data active means max response below about -50%; inconclusive means no clear call, values can overlap the other calls; further: on the % scale 0 is the no-effect control and ±100 the full control effect
#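 Cells expressing the human receptor were seeded at 1500 cells/well, incubated overnight at 37 degrees C in 5% CO2, then exposed to library compounds with dopamine controls for 90 minutes at 37 degrees C before luminescent detection.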
# The depositor's hits bear a star; ? = inconclusive; nt = no result given; ! = a repeat was not active. The list is not random: actives were taken first. Their share in the collection is about 6%.
SMILES,D1 antag,DRD3 agonist,D1 agonist,D1 potentiator,D3 antag
N/C(CC(=O)NC1CCCCC1)=N\OCC(=O)Nc1ccc(Cl)c(Cl)c1,-94*,0,5,-1,-3
COc1cc(C(C)=O)ccc1Oc1ncnc2c1cnn2-c1ccccc1,-12,36*,6,-7,8
COc1ccc(-n2c(SCC(=O)Nc3cc(C)cc(C)c3)nc3c(oc4ccccc43)c2=O)cc1,1,10,5,-6,nt
O=C(Nc1ccc(Cc2ccncc2)cc1)c1ccc(N2CCOCC2)c([N+](=O)[O-])c1,-44*,-8,12,2,-7
COc1ccc(Cn2ccc3nc(C)c(C(=O)N4CCN(c5cccc(OC)c5)CC4)cc3c2=O)cc1,-13,10,3,0,nt
O=C(NCCCN1CCN(c2ccccc2F)CC1)C1CCCN(S(=O)(=O)c2cnc[nH]2)C1 (centres undefined),-53*,6,4,-9,-71*
COCCN(CC(=O)NCC1CCCO1)C(=O)CCC(=O)Nc1cc(C)ccn1 (centres undefined),-37*,1,2,-4,5
CCc1nn(CC(=O)Nc2c(C)cc(C)cc2C)c(=O)c2cc3sccc3n12,8,0,0,-1,nt
CCCC[n+]1ccn(-c2nc3ccccc3nc2[N-]S(=O)(=O)c2ccc(Cl)cc2)c1,-40*,9,6,13,14
CC(=O)Nc1ccc(S(=O)(=O)NCc2cn3c(C)csc3n2)cc1,-8,0,1,0,-69*
COc1cccc2c1cc1c(=O)n(CC(=O)N3CCC(C)CC3)nc(C)n12,-3,38*!,2,-5,1
Cc1ccc(NS(=O)(=O)c2ccc(C(=O)OCC(=O)Nc3cc(C)on3)cc2)cc1,-6,3,44*,0,0
CCOc1ccc(C(=O)N2CCN(Cc3cc(=O)n4nc(-c5ccccc5Cl)sc4n3)CC2)cc1,8,7,-1,-1,nt
COc1ccccc1-c1nc(C#N)c(N2CCc3ccccc3C2)o1,6,30,3,8,11
COc1ccc(NC(=O)c2cc(-c3cc(F)ccc3OC(C)C)n[nH]2)c(OC)c1,nt,1,nt,nt,43
CO/N=C(\C(=O)N[C@@H]1C(=O)N2C(C(=O)[O-])=C(C[n+]3ccc(N)n3CCO)CS[C@H]12)c1csc(N)n1,nt,-1,nt,nt,nt
CCOC(=O)c1c(C)oc2nc(C)nc(NCc3ccccc3OC)c12,-37*,12,2,-5,nt
CCCCN(CC)CCNC(=S)Nc1ccc2nc(N3CCN(C)CC3)cc(C)c2c1,13,-31,3,4,?
COc1ccc(NC(=O)c2n[nH]c(=O)c3ccccc23)cc1S(=O)(=O)N1CCCCC1,-39*,-2,1,-1,-9
FC(F)(F)c1nc2ccccc2[nH]1,-4,0,4,4,-8
CCCCN(CC)CCNC(=O)CCC(=O)Nc1ccc2nc(N3CCN(C)CC3)cc(C)c2c1,-12,1,4,0,-57*
CS(=O)(=O)c1ncc(Cl)c(C(=O)N2CCN(c3cccc(Cl)c3)CC2)n1,-50*,-28,14,1,nt
COc1cc(/C=C/C(=O)O[C@H]2CC[C@]34C[C@]35CC[C@]3(C)[C@@H]([C@H](C)CCC=C(C)C)CC[C@@]3(C)[C@@H]5CC[C@H]4C2(C)C)ccc1O,nt,11,nt,nt,nt
CC(C)CN(CC(C)C)CC(O)Cn1cc(/C=C/C(=O)c2ccccc2)c2ccccc21 (centres undefined),10,-6,3,1,nt
CCCN1CCc2nc(N3CCN(c4ncccn4)CC3)ncc2C1,-13,0,3,0,nt
SMILES,D1 antag,DRD3 agonist,D1 agonist,D1 potentiator,D3 antag
S=c1[nH]cc(-c2ccccc2)n1-c1ccccc1,2,-2,1,0,-7
Cc1cc2nc3c(=O)[nH]c(=O)nc-3n(C[C@H](O)[C@H](O)[C@H](O)COP(=O)(O)OP(=O)(O)OC[C@H]3O[C@@H](n4cnc5c(N)ncnc54)[C@H](O)[C@@H]3O)c2cc1C,nt,-9,nt,nt,nt
CCOC(=O)c1c(C)n(CCNC(C)=O)c2ccc(OC)cc12,-3,5,0,-4,19
OC1(c2ccc(Cl)c(C(F)(F)F)c2)CCN(CCCC(c2ccc(F)cc2)c2ccc(F)cc2)CC1,nt,-16,nt,nt,nt
Cc1cc(F)ccc1-c1cc(C(=O)NCc2ccccc2)[nH]n1,nt,-20,nt,nt,-89*
Cc1cc(C)cc(NC(=O)c2ccc(CN3CCc4ccccc4C3)cc2)c1,49,-11,7,-1,-67*
C/C=C\C=C/C(=O)Nc1cccc(C2=NOC3(C2)C[C@@H](C(N)=O)N(C(=O)c2ccc(Cl)cc2)C3)c1 (some centres undefined),-30*,2,3,-2,22
O=C(CCNS(=O)(=O)c1ccc(Br)s1)Nc1ccc(Cl)cc1,-4,1,6,-5,-52*
CCOc1cc(CNCc2ccccc2)ccc1OCC(=O)NC1CCCCC1,-9,-51,34*,-4,-18
COCCCN(C(=O)c1ccco1)c1nc(-c2cc(OC)ccc2OC)cs1,-41*,23,6,5,4
Cc1ccc2c(c1)C(=O)C(=O)N2Cc1ccc(F)cc1,nt,-32,nt,nt,?
CC(C)NC(=O)c1ccc(-n2c(-c3ccccc3)cc3c2CCCCC3)cc1,-8,-18,1,-4,nt
CCOC(=O)C1=C(c2ccccc2)N=c2s/c(=C\c3ccc(O)cc3)c(=O)n2C1c1cccs1 (centres undefined),5,-3,31*,2,-57*
Cc1cc(C)nc(Nc2ncc(O)n2-c2ccc(Br)cc2)n1,-48*,-3,10,-7,-20
CCc1cccc(C)c1NC(=O)CCCn1c(C)c2cnn(-c3ccccc3)c(=O)c2c1C,4,11,0,1,nt
CN(C)CCC(=O)N1c2ccccc2Sc2ccc(C(F)(F)F)cc21,-15,-15,5,-4,?
O=[N+]([O-])c1c(Nc2ccc(O)cc2)cc(Cl)c2nonc12,-42*,-13,3,-4,-161*
O=C(O)COc1ccc(-c2nnn(CC(=O)O)n2)cc1,-36*,-10,0,-6,-19
COc1ccccc1CNC(=O)CN(C)S(=O)(=O)c1ccc2c(c1)n(C)c(=O)c(=O)n2C,7,-2,1,6,0
CCCN1C(=O)C2(c3ccccc31)c1c(oc3ccccc3c1=O)C(=O)N2CCO (centres undefined),-9,-3,0,1,nt
CCCCN(CC)CCCNC(=O)c1nn(-c2ccc(OC)cc2)c(=O)c2c1c1ccccc1n2C,-18,-7,0,8,nt
O=C(Cn1c(-c2cccs2)cc2cc(F)ccc21)N1CCN(c2ccccc2)CC1,6,9,1,-1,nt
CC1(C)C(=O)OC(c2ccc([N+](=O)[O-])cc2)C(C)(C)C1=O (centres undefined),-32*,1,7,0,-2
